# From PubChem
# MITF primary – inhibitors of human MITF. hit rate 0.91% among 650,000. AID 1259374. AlphaScreen MITF homodimerization, bead proximity signal. inhibition, % at 2.6 µM. O75030; in the data active = inhibition above about 50%;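 note: 0% = vehicle wells with protein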
# TEAD-YAP block – TEAD-YAP interaction inhibition; HEK-TIYL cells, TEAD-Gal4/YAP UAS-luciferase luminescence; inhibition, % at 9.12 µM; AID 1259422; hit rate 1.4% among 640,000; in the data active = inhibition above about 32%;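 note: 0% = median of test compound wells and 100% = reference inhibitor wells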
# GPR151 activ – activates the human receptor GPR151; PathHunter beta-arrestin GPR151 cells, luminescence; AID 1508602; Q8TDV0; hit rate 1% among 650,000; activation, % at 11.2 µM; in the data active = activation above about 4.9%;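 note: 0% = median of compound wells and 100% = cells with positive control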
# FBW7 activator – activators of human E3 ligase FBW7 | AlphaScreen FBW7–phospho-cyclin E peptide binding, activator screen | Q969H0 | hit rate 0.13% among 650,000 | normalized activity (activation), % at 26.1 µM | AID 1259310; in the data active = normalized activity above about 1.9%;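 note: purified mutant Fbw7 with reduced substrate affinity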
# Target sequence (Q969H0 whole entry, looked up): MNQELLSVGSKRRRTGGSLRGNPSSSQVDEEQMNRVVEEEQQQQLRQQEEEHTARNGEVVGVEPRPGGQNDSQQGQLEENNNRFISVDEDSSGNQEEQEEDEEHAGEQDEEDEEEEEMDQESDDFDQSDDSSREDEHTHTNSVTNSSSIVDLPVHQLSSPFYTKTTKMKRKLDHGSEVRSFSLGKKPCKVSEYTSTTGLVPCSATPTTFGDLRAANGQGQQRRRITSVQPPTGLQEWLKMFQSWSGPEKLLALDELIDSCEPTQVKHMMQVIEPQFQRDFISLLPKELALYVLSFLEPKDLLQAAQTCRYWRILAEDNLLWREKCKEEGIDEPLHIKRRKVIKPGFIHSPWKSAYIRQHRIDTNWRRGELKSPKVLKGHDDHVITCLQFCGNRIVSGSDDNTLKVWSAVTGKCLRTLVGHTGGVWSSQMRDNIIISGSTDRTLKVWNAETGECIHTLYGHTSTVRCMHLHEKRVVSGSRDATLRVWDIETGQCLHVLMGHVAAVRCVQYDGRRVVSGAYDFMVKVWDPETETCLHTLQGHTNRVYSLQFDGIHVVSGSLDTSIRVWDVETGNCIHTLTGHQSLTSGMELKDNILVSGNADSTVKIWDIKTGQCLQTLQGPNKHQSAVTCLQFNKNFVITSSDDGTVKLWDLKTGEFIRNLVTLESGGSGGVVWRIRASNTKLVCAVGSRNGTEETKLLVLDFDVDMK
# MITF inh conf – human MITF inhibition, confirmation | hit rate 16% among 4,700 | AID 1259372 | inhibition, % at 2.6 µM | AlphaScreen MITF homodimerization, biotin/His-MITF beads | shares compounds with MITF primary;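 active = inhibition above a cutoff derived from the DMSO control wells, cut at about 28% in these data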;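 note: 0% = MITF dimer wells with DMSO only; inhibitors lower the bead chemiluminescence by keeping MITF from dimerizing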
# AlphaScreen DR – counter-screen: compounds optically interfering with AlphaScreen. shares compounds with MITF primary. AlphaScreen optical interference counterscreen, cell-free. IC50, µM. hit rate 6% among 480. AID 1259373; call rule not given here
# AlphaScreen intf2 – optically interferes with AlphaScreen signal. shares compounds with MITF primary. LysRS AlphaScreen counterscreen, signal interference, triplicate. inhibition, % at 2.6 µM. hit rate 7.6% among 4,700. AID 1259376;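 active = inhibition above a cutoff derived from the DMSO control wells, cut at about 30% in these data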
# * marks the source's active call; other numbers are inactive results; . = not tested or not shown. An excerpt weighted towards active compounds, which were near 3.5% of everything screened.
SMILES,MITF primary,TEAD-YAP block,GPR151 activ,FBW7 activator,MITF inh conf,AlphaScreen intf2,others
CC(C(=O)Nc1ccccc1-c1ccccc1)N1CCCC1 (stereo not given),75.2*,0.7,0.1,0.0,13.3,18.9,
COc1ccccc1N1CCN(C2CCN(Cc3ccc([N+](=O)[O-])cc3)CC2)CC1,56.6*,14.0,-1.2,-0.2,-7.5,-5.0,
CCn1c2ccccc2c2cc(CN3CCN(S(=O)(=O)CC)CC3)ccc21,53.3*,-1.7,-1.1,0.0,13.9,9.9,
CC(NC(=O)CCSCc1ccccc1F)c1ccccc1 (stereo not given),58.8*,-27.1,-1.6,0.4,2.4,-2.8,
O=C(COC(=O)c1cc(O)c(O)c(O)c1)NC1CCCc2ccccc21 (stereo not given),32.3,7.8,-0.8,-0.2,.,.,
CCCCOc1ccc(CN2CCN(CCOCCO)CC2)cc1,76.1*,6.3,2.3,0.0,18.4,-0.6,
CCCCNCCOCCOc1ccc(C)c(C)c1,60.9*,0.9,0.9,0.1,0.3,3.6,
CC(=O)c1cccc(-c2cc(NCc3cccc(C(F)(F)F)c3)ncn2)c1,5.1,-23.5,-1.1,-0.1,.,.,
COc1cccc(CN2CCN(Cc3ccc(F)cc3)CC2)c1OC,79.7*,-10.1,-0.9,-0.2,11.2,8.8,
c1ccc(C2CCC(N3CCN(Cc4ccco4)CC3)CC2)cc1 (stereo not given),66.6*,-9.0,0.0,-0.1,3.8,5.5,
Cc1onc(-c2ccccc2Cl)c1C(=O)NC1CCCCCCCCCCC1,-0.1,3.7,-0.7,0.2,.,.,
O=C(Nc1cccc([N+](=O)[O-])c1)c1scc2c1CCCC2,-2.6,-100.0,-2.5,-0.1,.,.,
COc1cccc(C(=O)Nc2cc3nn(-c4ccc(Cl)cc4)nc3cc2C)c1,-10.5,-1.7,-1.3,-0.3,.,.,
COc1ccc(CNC(=O)CN(C(=O)c2snc(C(N)=O)c2N)c2ccccc2)cc1,-1.1,8.9,-0.4,-0.1,.,.,
COc1ccc(OC)c(CN2CCC(C(=O)NCC3CCCO3)CC2)c1 (stereo not given),54.2*,8.1,-0.8,0.1,-7.4,-0.3,
O=[N+]([O-])c1ccc(N2CCN(S(=O)(=O)c3ccccc3)CC2)cc1NC1CC1,71.2*,4.2,-0.5,-0.1,6.9,9.6,
O=[N+]([O-])c1cc(CN2CCOCC2)c2cccnc2c1O,106.1*,13.2,-1.4,-0.2,107.4*,99.1*,
Cc1ccc(-c2nnc3s/c(=C\c4ccco4)c(=O)n23)cc1,63.6*,10.1,-1.0,0.1,75.0*,-5.5,AlphaScreen DR=>6.48
Cc1ccc(C(=O)COC(=O)c2ccncc2)cc1C,6.5,7.3,-0.5,-0.1,.,.,
CCOC(=O)CSc1nc2ccccc2[nH]1,13.6,-5.7,1.0,0.1,.,.,
Cc1ccc(C)n1C(CC(=O)O)c1cccc(Cl)c1 (stereo not given),76.8*,2.7,-0.1,-0.3,15.5,7.0,
O=C(Nc1ccccc1)c1cccc(S(=O)(=O)N2CCCc3ccccc32)c1,6.1,2.6,2.9,0.2,.,.,
CC1CN(CCOc2ccc(F)cc2)CC(C)O1 (stereo not given),52.9*,-5.6,2.2,0.2,-0.4,-3.9,
Cc1ccccc1CN1CCC(N2CCC(C(=O)N3CCCC3)CC2)CC1,2.3,6.3,0.5,0.0,.,.,
Cc1ncc([N+](=O)[O-])n1CCSc1nc2ccccc2[nH]1,0.2,2.8,-0.1,-0.2,.,.,
SMILES,MITF primary,TEAD-YAP block,GPR151 activ,FBW7 activator,MITF inh conf,AlphaScreen intf2,others
CC1CN(C(=O)c2ccc(C(F)(F)F)cc2)CC(C)O1 (stereo not given),13.3,6.0,0.4,-0.1,.,.,
O=C(c1ccc(F)cc1)N1CCN(Cc2ccncc2)CC1,63.2*,-4.6,0.0,-0.1,10.1,-7.1,
CCCS(=O)(=O)N1CCN(Cc2ccccc2OCC)CC1,73.9*,7.4,-0.5,0.0,1.6,11.4,
CC(C)(C)c1cc(-c2nc3c(C(C)(C)C)cc(C(C)(C)C)c(O)c3o2)cc(C(C)(C)C)c1O,7.7,-2.6,-0.1,0.1,.,.,
NS(=O)(=O)c1ccc(Nc2nccc(-c3ccccc3)n2)cc1,-5.1,-16.0,-0.6,-0.2,.,.,
O=C(Nc1ccccc1-c1ccccc1)C1CCCN1C(=O)Nc1ccccc1 (stereo not given),79.0*,6.5,0.6,0.1,11.6,16.4,
COc1ccc(N2CCN(Cc3cc(=O)c(OC)cn3CC(=O)NCc3ccccc3)CC2)cc1,8.6,-3.6,-1.8,0.1,.,.,
CC(=O)Oc1ccc(/C=C/c2ccc3cccc(OC(C)=O)c3n2)cc1[N+](=O)[O-],21.3,-6.5,-7.4,0.0,.,.,
Cn1cccc1C(CNS(=O)(=O)c1cc(F)ccc1F)N1CCCC1 (stereo not given),-8.7,-3.7,-0.5,-0.2,.,.,
CNc1ccccc1C(=O)OCC(=O)Nc1ccc(C#N)cc1,-8.2,-11.1,-0.6,0.3,.,.,
CNC(=S)N/N=C/c1sc(N2CCCCC2)nc1-c1cccs1,1.7,5.8,-1.0,-0.1,.,.,
CCN1CCN(CCOc2ccccc2-c2ccccc2)CC1,43.8,7.2,-1.8,-0.2,.,.,
CC(C)(c1ccccc1)c1ccc(OCCCN2CCNCC2)cc1,58.1*,5.5,0.2,-0.4,-4.9,2.6,
O=C1NC(c2ccc(F)cc2)C(C(=O)c2ccccc2)C(O)(C(F)(F)F)N1 (stereo not given),1.5,-3.4,0.0,-0.1,.,.,
O=Cc1cc(Cl)ccc1OCCCN1CCN(Cc2ccccc2)CC1,56.6*,-3.7,0.5,-0.1,5.5,10.5,
O=C(O)CCNC(=O)c1cc(=O)[nH]c(=O)[nH]1,4.3,-7.2,3.1,0.6,.,.,
CC(C)c1nnc2n1CCN(C(=O)C1CCCO1)CC2 (stereo not given),-16.3,-18.7,0.4,0.0,.,.,
CNC(=O)c1cc(F)c(F)cc1Nc1cc(Nc2ccc(N3CCOCC3)cc2OC)ncc1C(F)(F)F,-1.1,5.7,0.4,0.0,.,.,
COc1cc(NC(=O)c2ccc(NC(C)=O)cc2)c(OC)cc1Cl,7.0,-2.7,-1.1,-0.2,.,.,
COc1ccc(CN2CCN(Cc3ccc(OC)c(Br)c3)CC2)cc1,62.2*,9.8,-0.5,-0.1,14.0,-3.0,
O=C(CCNc1ccc2c(c1)oc1ccccc12)c1ccccc1,0.6,12.8,0.1,0.0,.,.,
COc1cc(C=O)c(Cl)cc1OCC(=O)Nc1ccccc1,12.5,-65.9,2.3,-0.3,.,.,
CCN1CCN(CCOc2c(OC)cccc2OC)CC1,82.0*,1.1,0.9,0.0,7.4,15.7,
COc1ccc(CN2CCN(S(=O)(=O)c3ccc([N+](=O)[O-])cc3)CC2)cc1OCc1ccccc1,51.8*,30.4,0.6,-0.4,14.4,22.6,
Cc1ccc2nc(Cl)c3cc(C(=O)N4CCN(C)CC4)sc3c2c1,8.3,-3.9,-0.3,-0.2,.,.,
Cc1nn(C2CCS(=O)(=O)C2)c(Cl)c1CNCCCOC(C)C (stereo not given),51.2*,1.4,-1.9,0.2,6.5,10.5,
c1ccc(C(CN2CCOCC2)c2ccccc2)cc1,56.7*,-8.4,-0.7,-0.2,-9.3,2.2,
O=[N+]([O-])c1cccc(CN2CCN(Cc3ccccn3)CC2)c1,100.5*,-2.2,0.3,-0.1,-7.8,-2.2,
